Bioassay records deposited in PubChem by Broad Institute.
A selection: hits, their analogues and other compounds. The true share with any hit is near 4%.
Wnt bcat act: Wnt/beta-catenin pathway activation; 1.2% of 300,000 active; activation, % at 9.35 µM; AID 743398; Wnt/beta-catenin reporter cell assay, activator, plate reader; in the data active = activation above about 30%, passing the limit was not always enough; inconclusive = no clear call, values can overlap the other calls
MITF TRPM1 inh: reduces MITF-dependent TRPM1 promoter luciferase signal. 0.83% of 330,000 active. SK-MEL-5 TRPM1 promoter luciferase, 24 h. inhibition, % at 12.5 µM;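 active = mean inhibition across replicates of 60% or more, whatever share of single replicates reaches that level; inconclusive = some that reach 60%, reason not given; inactive = mean inhibition across replicates below 60%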
MITF TRPM1 HTS: MITF TRPM1 promoter activation in melanoma cells | 0.75% of 300,000 active | activation, % at 12.5 µM | AID 588334 | SK-MEL-5 TRPM1-promoter luciferase, 24 h; % of positive control, neutral wells = 0;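 active = mean activation of at least 80% with every replicate also reaching 80%; inconclusive = mean reaches 80% but some replicate falls short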
esBAF inh: inhibitors of esBAF chromatin remodeling in mouse ES cells; Bmi1-luciferase knock-in reporter, 24 h; 100% = twice the neutral-well signal; reporter increase, % at 12.5 µM; 2% of 350,000 active; AID 602393; in the data active = activation above about 40%; inconclusive = no clear call, values can overlap the other calls;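 note: a rise in the Bmi1 reporter signal indicates esBAF inhibition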
PAX8 reporter: inhibitors of PAX8 transcriptional activity in RMG-I cells | 1.2% of 360,000 active | inhibition, % at 12.6 µM | RMG-I TPO-luciferase reporter, SteadyGlo, 24 h;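 active = mean replicate inhibition at least 60% with every replicate also reaching 60%; inconclusive = only one of the two criteria is met; inactive = mean below 60% and not all replicates reaching 60%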;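 note: luciferase light reporting Pax8 driven TPO promoter activity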
EWS-Fli block: blocks EWS/Fli oncoprotein-driven transcription; AID 651661; A673 NR0B1-luciferase reporter, viability-normalised; 0.67% of 350,000 active; inhibition, % at 12.6 µM;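 active = mean inhibition of at least 50% after viability correction, with every replicate also passing that limit; inconclusive = mean reaches 50% but only one of two replicates passes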;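 note: firefly luciferase signal divided by Alamar Blue viability fluorescence both relative to DMSO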
Hits are given with their value; – = inactive; ? = inconclusive; · = no result given; ! = repeats disagree.

SMILES	Wnt bcat act	MITF TRPM1 inh	MITF TRPM1 HTS	esBAF inh	PAX8 reporter	EWS-Fli block
CSCC(=O)N1CCC(n2nccc2NC(=O)c2ccc3c(c2)OCO3)CC1	–	–	–	58.3	–	–
Cc1ccc(OCC(=O)O/N=C(\N)c2ccccn2)cc1C	39	·	·	·	–	–
O=C(NC1CCN(Cc2ccccc2)CC1)c1ccc(Cn2c(=S)[nH]c3ccc(N4CCOCC4)cc3c2=O)cc1	–	–	81	–	–	–
C[C@H](CO)N1C[C@H](C)[C@@H](CN(C)Cc2ccccc2C(F)(F)F)OCc2cnnn2CCCC1=O	·	·	·	–	·	–
CCC(CC)C(=O)NCCc1cc2cc(C)c(C)cc2[nH]c1=O	–	–	–	–	–	–
Cc1cc(C)c(NC(=O)COC(=O)Cn2nc(-c3ccccc3)oc2=O)c(C)c1	–	–	–	–	–	–
CNc1cncc(-c2cc(C)c(O)c(C)c2)n1	–	·	·	–	–	52
O=C(CC1CC1)N[C@@H]1CC[C@H](CCNS(=O)(=O)c2ccc(Cl)cc2)O[C@@H]1CO	·	·	·	–	–	–
Cc1ccc(C(=O)c2sc3nc4c(cc3c2N)CCC4)cc1	33	–	125	·	–	·
Cc1ccc(C(=O)/C=C/Nc2ccccc2C(N)=O)cc1	39	–	–	–	–	·
O=[N+]([O-])c1cnc(Sc2ccncn2)s1	–	83	·	·	120	?
COc1cc(/C=N/NC(=O)c2ccoc2C)ccc1O	–	–	–	·	–	–
O=C(Nc1nc(-c2ccccn2)cs1)c1cccc(S(=O)(=O)N2CCOCC2)c1	–	–	–	–	81	–
O=C(C1CCCC1)N1C[C@H]2[C@@H](c3ccccc31)[C@H](CO)N2C(=O)c1cccnc1	·	·	·	–	–	–
COc1ccc(OC)c(N/C=C/C(=O)c2ccccc2)c1	–	–	·	–	78	81
Cc1ccc2c(Cl)c(C(=O)NCCc3ccccc3)sc2c1	·	–	105.8	·	–	·
O=C(CCl)N1c2ccccc2SCC1c1ccccc1 (centres undefined)	–	79	–	–	–	61
Cc1noc(C)c1S(=O)(=O)N(C)C[C@H]1OCCCC[C@H](C)Oc2ccc(NS(=O)(=O)c3ccc(Cl)cc3)cc2C(=O)N([C@H](C)CO)C[C@@H]1C	·	·	·	–	70	–
O=C1C(F)=CC(COC(c2ccccc2)(c2ccccc2)c2ccccc2)OC1n1cc(F)c(=O)[nH]c1=O (centres undefined)	–	114	·	·	–	69
CC(C)NC(=O)N1Cc2cc(C(=O)NCC(F)(F)F)nc(-c3cccc(-c4cc5ccccc5o4)c3)c2[C@H]1CCO	·	·	·	·	85.5	·
O=Cc1cn(-c2ccccc2)nc1-c1cccc([N+](=O)[O-])c1	–	·	·	58.8	–	–
CCc1ccc(C2=NN(CCC(=O)NC(C)c3ccc4c(c3)OCCO4)C(=O)CC2)cc1 (centres undefined)	–	–	–	–	–	–
CCOC(=O)/C(=N\Nc1ccccc1)S(=O)(=O)c1ccccc1	–	–	–	–	·	–
CC(C)CC#Cc1ccc2c(c1)O[C@@H](CN(C)C(=O)NC1CCCC1)[C@H](C)CN([C@H](C)CO)S2(=O)=O	·	·	·	–	·	–
CC(=O)n1cc(N(C(=O)CCl)c2ccccc2)c2ccccc21	–	66	·	·	109	–
SMILES	Wnt bcat act	MITF TRPM1 inh	MITF TRPM1 HTS	esBAF inh	PAX8 reporter	EWS-Fli block
O=C(C[C@@H]1C[C@@H]2c3cc(NC(=O)Nc4ccc(C(F)(F)F)cc4)ccc3O[C@@H]2[C@@H](CO)O1)NCc1cccnc1	·	·	·	–	–	–
N/C(=N\c1nc2ccccc2o1)NC(=O)c1ccc(Cl)cc1	·	–	–	–	–	–
COc1ccc(C(=O)Nn2c(SCC(=O)c3ccccc3)nc3ccccc3c2=O)cc1	·	–	·	·	·	·
O=C(NCC[C@H]1CC[C@@H](NS(=O)(=O)c2ccccc2)[C@H](CO)O1)c1ccccc1F	·	·	·	–	–	–
COC(=O)c1ccc(/C=N/N2CCN(Cc3ccc(Cl)cc3)CC2)cc1	51.5	·	·	·	–	–
O=C(N/C(=C/c1ccc(Cl)cc1)c1nc2ccccc2[nH]1)c1ccco1	–	–	–	·	–	·
CCN1CCN(c2ccc(S(=O)(=O)N3CCCCC3)cc2NC(=O)/C=C/c2ccc(OC(F)F)cc2)CC1	–	–	–	–	–	–
O=C1c2ccccc2C(=O)N1N=Cc1ccc2c(c1)OCO2	52.2	·	·	·	–	–
Cc1ccc(-c2nc3ccc(C)cn3c2Cc2cccc(Cl)c2)cc1	–	·	·	·	–	–
O=C(C[C@@H]1CC[C@@H]2[C@H](COC[C@H](O)CN2Cc2cccc(Cl)c2)O1)NCC1CCCCC1	·	·	·	–	–	–
O=[N+]([O-])c1ccc(S(=O)(=O)c2ccccc2)nc1	–	94.1	–	–	109.2	57.9
Cc1ccc(S(=O)(=O)Nc2ccc3c(c2)C(=O)N([C@H](C)CO)C[C@H](C)[C@@H](CN(C)C(=O)Nc2c(C)noc2C)OCCCC[C@@H](C)O3)cc1	·	·	·	–	–	–
COc1ccc(C(=O)Nc2ccccc2C(=O)NCc2ccco2)cc1OC	48	–	·	–	–	·
Cc1ccc(Cn2ccc(-c3cnc(-c4ccccc4)s3)n2)cc1	·	–	–	79.0	·	·
C=CCn1c(-c2ccc(OC)cc2)nc2ccccc21	–	–	–	41.1	·	·
CN(C)CC(=O)Nc1ccc2c(c1)[C@H]1C[C@H](CC(=O)NCCN3CCCCC3)O[C@@H](CO)[C@H]1O2	·	·	·	–	–	–
CCOC(=O)c1sc(NC(=O)c2ccc(Cl)s2)cc1C	–	–	–	62	–	–
COCCNC(=O)c1cc2c(c(-c3cccc(C4=CCCC4)c3)n1)[C@@H](CCO)N([S@](=O)C(C)(C)C)C2	·	·	·	–	–	–
O=C(CSc1n[nH]c(=O)n1C1CC1)c1ccc2c(c1)OCCO2	38	·	·	·	–	–
CCc1nc2ccccc2n1CCc1ccccc1	–	–	–	·	–	–
CN(C)CCCN(C(=O)c1ccc(S(=O)(=O)N2CCc3ccccc3C2)cc1)c1nc2ccc(F)cc2s1	–	73.0	–	–	–	57.8
CC(C)NC(=O)N(C)C[C@H]1Oc2ccc(NC(=O)Nc3ccc(C(F)(F)F)cc3)cc2CC(=O)N([C@H](C)CO)C[C@H]1C	·	·	·	–	–	–
COc1ccc(-n2c(-c3ccc(Br)cc3)c[n+]3c2CCC3)cc1	–	–	–	–	80	–
